Screening data from PubChem.
This excerpt belongs to a sample that is enriched for hits.
Dicer inh: blocks human Dicer maturation of pre-miR-21; Q9UPY3; cat-ELCCA pre-miR-21 Dicer processing, chemiluminescence; active compounds read high; z-score at 25 µM; actives 6% (n = 47,000); AID 1347074; in the data active = z-score above about 3, passing the limit was not always enough;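 note: higher signal means more uncleaved substrate so more Dicer inhibition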
Target sequence (Q9UPY3 whole entry, looked up): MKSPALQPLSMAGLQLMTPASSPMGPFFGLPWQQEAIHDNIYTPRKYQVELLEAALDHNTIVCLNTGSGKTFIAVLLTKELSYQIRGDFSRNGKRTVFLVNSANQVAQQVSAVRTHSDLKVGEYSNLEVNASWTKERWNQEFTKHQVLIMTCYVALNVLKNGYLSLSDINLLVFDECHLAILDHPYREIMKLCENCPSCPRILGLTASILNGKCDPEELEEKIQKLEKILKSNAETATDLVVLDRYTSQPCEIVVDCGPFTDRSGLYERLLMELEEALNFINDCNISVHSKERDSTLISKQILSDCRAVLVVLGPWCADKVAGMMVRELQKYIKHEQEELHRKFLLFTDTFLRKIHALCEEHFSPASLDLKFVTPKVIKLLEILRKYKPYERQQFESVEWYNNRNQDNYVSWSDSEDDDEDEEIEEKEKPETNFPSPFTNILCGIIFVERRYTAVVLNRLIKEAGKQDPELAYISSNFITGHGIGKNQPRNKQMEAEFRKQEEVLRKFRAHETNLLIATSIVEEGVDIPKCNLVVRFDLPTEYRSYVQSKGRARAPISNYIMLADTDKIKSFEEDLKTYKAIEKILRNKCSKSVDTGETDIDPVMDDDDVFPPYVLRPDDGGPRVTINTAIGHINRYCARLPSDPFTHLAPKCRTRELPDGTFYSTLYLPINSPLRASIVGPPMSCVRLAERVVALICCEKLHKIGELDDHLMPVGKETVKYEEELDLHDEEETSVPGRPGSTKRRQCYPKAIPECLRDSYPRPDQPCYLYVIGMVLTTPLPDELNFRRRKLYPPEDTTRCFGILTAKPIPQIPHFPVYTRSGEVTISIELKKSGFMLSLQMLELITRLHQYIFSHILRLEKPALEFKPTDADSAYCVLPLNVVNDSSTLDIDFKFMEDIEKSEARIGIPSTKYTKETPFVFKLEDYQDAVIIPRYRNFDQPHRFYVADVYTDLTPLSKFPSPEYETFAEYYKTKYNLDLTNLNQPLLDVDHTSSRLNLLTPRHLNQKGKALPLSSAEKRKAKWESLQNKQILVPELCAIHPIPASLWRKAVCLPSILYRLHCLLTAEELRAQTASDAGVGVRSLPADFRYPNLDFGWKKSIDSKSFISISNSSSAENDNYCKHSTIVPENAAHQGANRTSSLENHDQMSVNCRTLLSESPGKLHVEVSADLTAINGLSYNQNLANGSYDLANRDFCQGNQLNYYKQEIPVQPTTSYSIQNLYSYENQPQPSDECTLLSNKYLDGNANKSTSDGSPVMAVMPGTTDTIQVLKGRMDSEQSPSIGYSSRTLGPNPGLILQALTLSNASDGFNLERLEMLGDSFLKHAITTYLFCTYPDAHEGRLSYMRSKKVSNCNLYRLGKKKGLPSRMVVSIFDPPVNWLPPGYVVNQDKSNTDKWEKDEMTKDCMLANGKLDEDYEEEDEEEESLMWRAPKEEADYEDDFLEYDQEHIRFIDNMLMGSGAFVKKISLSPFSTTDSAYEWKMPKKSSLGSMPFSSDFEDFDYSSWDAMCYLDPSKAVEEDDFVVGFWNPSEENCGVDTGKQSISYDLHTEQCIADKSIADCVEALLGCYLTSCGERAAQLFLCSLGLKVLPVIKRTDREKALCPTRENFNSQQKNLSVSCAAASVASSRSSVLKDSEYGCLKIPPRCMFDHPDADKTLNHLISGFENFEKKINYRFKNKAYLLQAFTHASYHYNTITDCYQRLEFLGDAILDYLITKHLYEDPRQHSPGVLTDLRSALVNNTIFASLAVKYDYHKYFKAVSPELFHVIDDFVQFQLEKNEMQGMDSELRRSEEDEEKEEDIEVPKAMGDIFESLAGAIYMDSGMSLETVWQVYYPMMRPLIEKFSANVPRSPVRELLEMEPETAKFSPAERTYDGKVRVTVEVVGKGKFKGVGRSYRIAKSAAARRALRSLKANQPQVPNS
Numbers stand for hits; - = inactive.

SMILES	Dicer inh
Cc1nc2c(cnn2-c2ccccc2)c(=O)o1	-
Cn1c(=O)n(CC(=O)O)c(=O)c2c1nc1n2CCN1c1ccc(F)cc1	5.44
CN(C)CC1CCc2c(c3ccccc3n2C)C1=O (stereo not given)	-
O=C(OCCSc1ccccn1)c1cccc(Cl)c1	-
CCOC(=O)N1CCN(c2nc3c([nH]2)c(=O)n(C)c(=O)n3C)CC1	-
O=C1C2C3c4ccccc4C(c4ccccc43)C2C(=O)N1CCO (stereo not given)	4.64
CC(C)(C)C(=O)NNC(=O)CSc1nc2cc(Cl)ccc2s1	-
O=S(=O)(NNC(=S)Nc1ccccc1F)c1ccc(Cl)cc1	-
CCOC(=O)/C(C#N)=C/c1cn(-c2ccccc2)nc1-c1ccc(C)cc1	-
COc1ccc(/C=C/c2sc3ccc(O)cc3[n+]2C)cc1	-
N#Cc1ccccc1NS(=O)(=O)c1cccs1	-
COc1ccc(CN2CCN(Cc3cccc(OC)c3OC)CC2)cc1Br	-
CCc1ccc(C(Nc2ccccn2)c2ccc3cccnc3c2O)cc1 (stereo not given)	-
CCOC(=O)c1ccc2[nH]c(C(=O)OCC)c(CCC(=O)O)c2c1	-
CC1=NN(c2ccc(N=Cc3ccc(N(C)C)cc3)cc2)C(=O)C1	-
COC(=O)COc1ccc2c(=O)c(Oc3ccccc3Cl)c(C(F)(F)F)oc2c1	-
O=C(Nc1cccc(-c2nc3ncccc3o2)c1)c1ccc([N+](=O)[O-])o1	-
C#CCSc1nc(COC)c(C)c(=O)[nH]1	-
CCOC(=O)/C(C#N)=C/Nc1cc(C(=O)OC)ccc1C	-
CC(C)CCNc1ncnc2c1sc1nc3c(cc12)COC(C)(C)C3	-
O=S1(=O)C=Cc2ccc(NC(=S)Nc3ccccc3C(F)(F)F)cc21	-
CCOC(=O)NC(Nc1ccc(S(=O)(=O)Nc2ccc(OC)nn2)cc1)(C(F)(F)F)C(F)(F)F	-
O=c1c2ccccc2cnn1-c1ccc(F)cc1	-
O=C(CSc1nnc2c(n1)[nH]c1ccccc12)Nc1ccc(F)cc1	-
O=S(=O)(NCCc1ccccn1)c1ccc(-c2ccccn2)s1	-
SMILES	Dicer inh
CNC(=S)NNC(=O)c1sc2nc(C)cc(C)c2c1N	4.62
CCCc1c(C)c(C#N)c2nc3ccccc3n2c1NCCCn1ccnc1	-
CN(C)c1ccc(/C=C(\C#N)c2ccc([N+](=O)[O-])cc2)cc1[N+](=O)[O-]	-
CC1(C)NC(=O)N(Cc2ccccc2)C1=O	-
Cc1ccc(CN2C(=O)c3oc4ccc(Cl)cc4c(=O)c3C2c2ccc(O)cc2)cc1 (stereo not given)	-
CC(C)(C)C(=O)CSc1n[nH]c(=O)n1-c1ccccc1C(F)(F)F	-
Cc1nc2c([nH]1)c(=O)n(C)c(=O)n2Cc1ccco1	-
CN(C)CCCN1C(=O)C(O)=C(C(=O)c2cccs2)C1c1ccncc1 (stereo not given)	-
CCCCCCOc1ccc(NS(=O)(=O)c2ccc(F)cc2)cc1	-
CC(CC(=O)O)CC(=O)Nc1nncs1 (stereo not given)	-
Cc1ccc(S(=O)(=O)Nc2nc(-c3ccc(C)c(Cl)c3)c(C)s2)cc1	3.27
O=C(NNc1ccc(F)cc1)c1cc(OCC(F)(F)F)nc(OCC(F)(F)F)c1	-
O=c1c2ccccc2cnn1-c1ccccc1	-
CC(=O)CSc1nnc2sc3ccccc3n12	-
Nc1cccc(/C=C/c2nc3ccc(N)cc3[nH]2)c1	3.7
Cc1ccc(-c2oc3ccccc3c(=O)c2O)cc1	3.2
CC(=O)Nc1cc(C)c(Br)cc1[N+](=O)[O-]	-
CCN(CC)c1ccc(C(Nc2ccccn2)c2ccc3cccnc3c2O)cc1 (stereo not given)	-
COC(=O)c1cc(=O)n(-c2ccccc2C(F)(F)F)[nH]1	3.2
CCOc1cc(O)c(-c2n[nH]c(C)c2Oc2ccccc2)cc1CC	-
O=C1c2cccc3c(Sc4ccccc4)ccc(c23)C(=O)N1NCCO	3.2
CCn1cc(C(=O)O)c(=O)c2cnc(N3CCCC3)nc21	4.5
C=CCOc1ccc(/C(O)=C2/C(=O)C(=O)N(CCOC)C23C(=O)N(CC)c2ccccc23)cc1C (stereo not given)	6.05
O=C(Cn1nnc(-c2cc(Cl)cc(Cl)c2)n1)c1ccc2ccccc2c1	-
Cc1ccc(-c2csc3ncn4nnnc4c23)cc1	-
SMILES	Dicer inh
CSc1ccc(C2CC(=O)Nc3nc(N)[nH]c(=O)c32)cc1 (stereo not given)	-
Cc1ccc(C(=O)CN2/C(=C(/O)c3ccccc3)C(=O)c3ccccc3S2(=O)=O)c(C)c1	-
O=C(CSc1nc2ccccc2s1)N1CCN(CCO)CC1	-
Cn1cc([N+](=O)[O-])c(C(=O)Nc2ccc(Cl)cc2)n1	-
CCn1cc(C(=O)O)c(=O)c2cc(F)c(N3CCN(C)CC3)cc21	-
O=C(Nc1ccccc1)N1CCCc2ccccc21	3.16
CCOC(=O)c1c(C)n(C)c2cc(-c3ccc(C)cc3)c(O)cc12	-
COc1ccc(O)c(C(=O)CC(=O)c2ccc(F)cc2)c1	-
CC1CCN(/C(=N/S(=O)(=O)c2ccc(-n3nc(C(F)(F)F)cc3-c3cccs3)cc2)NN)CC1	-
COc1ccc2c(c1)nnc1nnc(SCC(=O)O)n12	-
CC(C)(C)NC(=S)N/N=C\c1[nH]ncc1Cl	5
CCCOc1cccc(-c2nnc(N)s2)c1	-
CSc1sc(C(=O)NNC(=O)c2ccccc2Cl)cc1S(=O)(=O)C(C)C	-
O=c1nc(SCc2ccccc2Cl)nc(-c2ccc(Cl)cc2)[nH]1	-
CCCOc1ccc(C2C(C(=O)OC)=C(C)NC3=C2C(=O)CC(c2ccc(OC)cc2)C3)cc1 (stereo not given)	-
Cc1ccc2oc3c(c(=O)c2c1)C(c1cccc(O)c1)N(c1ccccn1)C3=O (stereo not given)	-
Cc1cc(C)nc(Nc2n[nH]c(Cc3ccccc3)n2)n1	-
CCOC(=O)NC1c2ccccc2Oc2ccc(OC)cc21 (stereo not given)	-
Cn1c(=O)c2c(-c3ccccc3)n(CCCO)cc2n(C)c1=O	5.8
CCc1ccc2[nH]c3sc(C)nc3c2c1	-
Cc1c(Cc2ccccc2)c(-n2ccnc2)n2c(nc3ccccc32)c1C#N	-
CSc1sc(-c2nc(C)cs2)c(C)c1-c1ccnc(SCC(=O)Nc2ccc(Cl)cc2)n1	-
S=c1[nH]nc2nc3c4ccccc4c4ccccc4c3nn12	4.9
CC(C)(C)c1ccc(C(=O)/C=C2\NC(=O)CS2)cc1	-
Cc1cccc(NC(C(=O)O)c2ccccc2)c1 (stereo not given)	5.38
COc1cc(OC)c(C(F)(F)F)cc1[N+](=O)[O-]	-
CN(C)c1ccc(C2C3C(=O)N(Cc4ccccc4)C(=O)C3ON2c2ccccc2)cc1 (stereo not given)	3.3
O=C(Nc1ccc(OC(F)(F)F)cc1)C1CCc2ccccc2O1 (stereo not given)	-
CCCCCCNCc1ccc(C)s1	-
N#CC1=CNc2ccccc2N=C1N	-
